Compound activity (PubChem)
Sampled rows, rich in hits. Any-hit rate of the full collection: about 3.6%.
LMP1 NFkB inh: EBV LMP1-driven NF-kappaB luciferase reporter inhibitors, primary screen, cell-based, luminescence, single point | LMP1-induced NF-kappaB luciferase reporter cells | inhibition, % at 12.5 µM | 350,000 compounds, 0.69% hits | AID 504558, 2011; in the data active means inhibition above about 41%; inconclusive means no clear call, values can overlap the other calls;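 further: 0% = neutral control wells and 100% = reference inhibitor control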
HSF-1 act: HSF-1 activators, primary screen, NIH3T3-HGL cells, MG132 stress, luminescence, single point | NIH3T3-HGL HSF-1 luciferase reporter, 8 h; 100% = twice DMSO control signal | activation, % at 9 µM | 300,000 compounds, 1.7% hits;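 active means mean replicate activation of at least 50% with a set share of replicates each reaching 50%; inconclusive means only one of those two conditions met; inactive means mean below 50% and too few replicates reaching it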;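 further: 0% = median of the neutral control wells and 100% = twice that signal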
HSF1 inhib: HSF1 inhibitors in luciferase reporter cells, primary screen, cell-based, NIH3T3, luminescence | activity change, negative = inhibition, % at 7.5 µM (by protocol) | NIH3T3-HGL HSE-luciferase, MG132-induced, luminescence 8 h; stronger effect = lower value | 300,000 compounds, 0.77% hits;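 active means more than half of replicate wells show activity change below -50%, luminescence cut by over half; inconclusive means some wells, but at most half, below -50%; inactive means no replicate well below -50%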;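 further: luciferase reports HSF-1 transcriptional activity via heat shock element; 0% = median of DMSO wells and -100% = zero luminescence signal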
TROY NFkB inh: inhibitors of TROY-driven NF-kB signaling, primary screen, Q293 LMP1-TROYcd cells, NF-kB luciferase, uHTS. Q293 LMP1-TROYcd NF-kB luciferase reporter, 4 h. AID 1347056, 2019. inhibition, % at 10 µM. 360,000 compounds, 0.98% hits;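 active means compounds whose plate-normalised and pattern-corrected inhibition of the luciferase reporter signal at the single screening dose is 50% or more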
LGR2 inh: inhibitors of bursicon-induced LGR2 CRE-luciferase signal, primary screen, cell-based, HEK293, CRE-luciferase reporter, bursicon stimulation; Drosophila bursicon receptor LGR2 (rickets); bursicon-stimulated, 4 h; inhibition, % at 9.99 µM; 380,000 compounds, 0.35% hits; AID 720647, 2013;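 active means drop in luminescence signal, shown as inhibition above about 50% in the replicate tests, limit read from the data, passing the limit was not always enough; inconclusive means probably only some replicates passing the limit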;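 further: agonist challenge used bursicon conditioned medium at about half maximal strength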
TWEAK-Fn14 inh: inhibitors of TWEAK-Fn14 signaling, primary screen, luciferase reporter cells, uHTS; TWEAK-stimulated Fn14 reporter cells, luciferase luminescence, 8 h; 360,000 compounds, 2% hits; inhibition, % at 10 µM; in the data active means inhibition above about 50%
Starred values were filed as active, the others as inactive; ? = inconclusive; / = no result given.

SMILES | LMP1 NFkB inh | HSF-1 act | HSF1 inhib | TROY NFkB inh | LGR2 inh | TWEAK-Fn14 inh
O=[N+]([O-])c1ccc(-c2nc(-c3cccs3)c(-c3cccs3)[nH]2)cc1 | -6 | -4 | -11 | 66* | 16 | 79*
N/C(=N\OC(=O)c1cc(Cl)ccc1Cl)c1ccccn1 | 25 | 5 | 7 | 34 | 34 | 75*
CCOC(=O)/C(C#N)=C/c1cc(C)n(-c2ccc(C)cc2)c1C | -48 | -13 | -5 | 50* | -3 | 42
Cc1cc(N=NC(=O)c2ccccc2O)c2ccccc2c1O | -13 | 77* | 24 | -15 | / | 1
COC(=O)c1ccc(-c2nc3ccccc3[nH]2)cc1 | 13 | 61* | 38 | -4 | 14 | 56*
C/C=C/c1cnc2c(c1)C(=O)N([C@@H](C)CO)C[C@@H](C)[C@H](CN(C)C(=O)Cc1ccccn1)O2 | / | / | / | / | -1 | /
O=C(C[C@H]1CC[C@H]2[C@@H](COC[C@@H](O)CN2C(=O)Nc2cc(Cl)cc(Cl)c2)O1)N1CCCCC1 | / | / | / | / | -14 | /
CCNC(=O)C[C@H]1C=C[C@@H](NC(=O)C2CCOCC2)[C@H](CO)O1 | / | / | / | / | -3 | /
O=C(C[C@H]1CC[C@@H](NC(=O)c2ccc3c(c2)OCO3)[C@H](CO)O1)NC1Cc2ccccc2C1 | / | / | / | / | 3 | /
CC1=CC(=O)C(C(C)C)=C/C1=N/OS(=O)(=O)c1ccccc1 | -21 | 83* | 53 | 47 | / | 89*
COCC(=O)N1C[C@@H](C)[C@H](OC)CN(C)C(=O)c2ccc(NC(=O)Nc3ccccc3)cc2OC[C@@H]1C | / | / | / | / | 5 | /
Cc1cccc(OCC(=O)Nc2cc(S(=O)(=O)N3CCCCC3)ccc2N2CCN(C)CC2)c1 | 2 | -15 | -1 | 85* | 22 | 15
CC(C)CNC(=S)N1CCN(C(c2ccccc2)c2ccccc2)CC1 | -20 | 20 | -4 | -3 | -5 | 20
O=C(C[C@H]1CC[C@H]2[C@@H](COC[C@H](O)CN2Cc2ccc(Oc3ccccc3)cc2)O1)Nc1nccs1 | / | / | / | / | 32 | /
O=C1C=CC2C3C(=O)N(c4ccccc4)C(=O)C3C1N2Cc1ccccc1 (configuration not stated) | 23 | / | / | 55* | / | 95*
C[C@H](CO)N1C[C@H](C)[C@@H](CN(C)S(=O)(=O)c2ccc(F)cc2)Oc2c(NC(=O)CCC(F)(F)F)cccc2C1=O | 0 | / | / | -11 | 5 | -23
CCN(CC)S(=O)(=O)c1ccc(Cl)c(NC(=O)COC(=O)c2ccc(O)cc2)c1 | 0 | 22 | -11 | 41 | 1 | 15
CN(C(=O)CCNC(=O)Cn1cnc2ccccc2c1=O)c1ccc(F)cc1 | 1 | -1 | -5 | -21 | -17 | 15
O=C1c2ccccc2NC(c2ccc3c(c2)OCCO3)N1c1ccc2c(c1)OCCO2 (configuration not stated) | 21 | 11 | 8 | 59* | / | 59*
CCOc1ccc(N(CC(=O)NN=C2CCCC2)S(C)(=O)=O)cc1 | 9 | -90 | -87* | -8 | 21 | -6
N#CCCN(C(=O)Nc1ccc(Cl)cc1)c1ccccc1 | 0 | -1 | 2 | -19 | -5 | 86*
C[C@@H]1CN([C@H](C)CO)C(=O)c2cc(C#CC3(O)CCCC3)cnc2O[C@H]1CN(C)Cc1ccccc1 | / | / | / | / | 4 | /
CCCn1c(NC(=O)c2ccc(Cl)c(S(=O)(=O)N3CCCC3)c2)nc2ccccc21 | 3 | -7 | -3 | 34 | / | 60*
Cc1cc(C(=O)COC(=O)c2ccc(O)cc2O)c(C)n1-c1ccccc1 | -9 | / | / | 83* | / | 77*
O=C(NC(=S)Nc1cccc([N+](=O)[O-])c1)c1ccccc1 | -16 | 1 | -3 | -31 | -49 | -21
SMILES | LMP1 NFkB inh | HSF-1 act | HSF1 inhib | TROY NFkB inh | LGR2 inh | TWEAK-Fn14 inh
CO[C@H]1CN(C)C(=O)c2cc(NC(=O)c3cccc(F)c3)ccc2OC[C@@H](C)N(CC2CC2)C[C@@H]1C | / | / | / | / | 1 | /
CNC(=O)C1C(=S)NC(N)=C(C#N)C1c1ccccc1 (configuration not stated) | 6 | -75 | -72* | 3 | / | 1
COc1ccc2nc(NC(=O)CSc3nc(SC)ns3)sc2c1 | -4 | -3 | 7 | 24 | -31 | 53*
COc1ccc2c(/C=N/Nc3ccc(C(=O)O)cc3)c[nH]c2c1 | -43 | -11 | -12 | -22 | -115 | 12
CN1C(=O)c2cc(NC(=O)C3CC3)ccc2OC[C@H]2O[C@H](CC(=O)NC3CCC3)CC[C@H]21 | / | / | / | / | -12 | /
Cc1cc(Br)ccc1OCC(=O)N1CCCCCC1 | -11 | 16 | 7 | -18 | / | 0
O=C(Nc1c(F)cccc1F)c1cnc(N2CCN(c3ccccn3)CC2)c2ccccc12 | 14 | -6 | -14 | 36 | / | 60*
O=C(COC(=O)c1ccccc1-n1cnnn1)c1ccc(Br)cc1 | 2 | -45 | -41 | 62* | 8 | 72*
Cc1cc(Br)ccc1NC(=O)CNC(=O)Cn1ncc(Cl)c(Cl)c1=O | 83* | / | / | 28 | 74* | 60*
Cc1nc(NC(=O)CSc2nnc(C3CC3)n2C)sc1C(=O)N(C)C | 2 | -15 | -8 | -3 | -13 | 0
COc1ccc(C)cc1S(=O)(=O)n1c([N+](=O)[O-])cnc1C | 4 | -3 | -3 | 15 | 0 | 87*
O=C(Nc1ccc(CN2CCOCC2)cc1)c1ccc(-c2cc(Cl)ccc2Cl)o1 | 6 | -1 | -7 | 51* | / | 76*
O=[N+]([O-])c1ccc(O)c(C=Nc2cccc3ccccc23)c1 | -11 | 5 | 1 | 36 | 13 | 39
O=C1CCCC2=C1C1(CCCCC1)N=C(Nc1nc3ccccc3o1)N2 | -72 | 26 | 3 | 2 | / | 75*
N#CCCN1CCN(C(=S)c2ccc(-c3ccc(Cl)c(Cl)c3)o2)CC1 | -17 | 100* | 61 | -14 | / | 19
CN1CCc2c(sc(/N=C/c3cc(Cl)ccc3O)c2C#N)C1 | -34 | -60 | -52* | 74* | -90 | 65*
CCS(=O)(=O)c1ncc(Cl)c(C(=O)Nc2ccc(S(=O)(=O)N(C)c3ccccc3)cc2)n1 | 57* | -47 | ? | 88* | 9 | 100*
COc1ccc(NC(=O)CSc2c3c(nc4cc(Cl)ccc24)CCCC3)cc1OC | 2 | 128* | 74 | -10 | 7 | 0
Cc1cccc(NC(=O)/C(C#N)=C/c2ccccc2O)n1 | -1 | 77* | 28 | -5 | -39 | 5
